Most compounds without a hit are left out; they make up all but 2% or so of the library.
Six1-Eya2 blk: inhibitors of human Six1/Eya2 interaction; Q15475+O00167; AlphaScreen GST-Six1/His-Eya2 binding, biochemical; hits give low values; activity change, % (concentration not given with the values); 0.56% of 360,000 active; AID 651725
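AlphaScreen luminescence read after one hour at 37 °C in darkness. Pin-transferred compounds met GST-Six1 and His-Eya2 protein (5X stock 250 nM/500 nM) plus glutathione donor and Ni-chelate acceptor beads (5X, 50 ug/mL).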
CtBP-E1A blk: inhibitors of CtBP/E1A interaction; AlphaScreen GST-E1A/His-CtBP binding, 1536-well; hits give low values; activity change, % (no concentration beside the values); 0.49% of 340,000 active
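GST-E1A and His-tagged CtBP (125 nM each as 5X stock) were preincubated with pin-transferred compound for 2 h at 37 °C in the dark, then glutathione donor and nickel acceptor beads were added for 1 h before AlphaScreen reading.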
KCNH2 3.1 block: inhibitors of human KCNH2 3.1 potassium channel isoform; U2OS KCNH2 3.1, thallium flux FluxOr; hits give low values; activity change, % (tested at about 1.8 µM); 0.95% of 340,000 active; AID 720553;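 active = maximum activity change below -70%; inconclusive = maximum activity change from -70% to -50%; inactive = maximum activity change above -50%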;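 note: thallium influx rate constant from kinetic fluorescence after stimulation buffer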
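Kinetic fluorescence (2 min after stimulation buffer) measures Tl+ influx through KCNH2 3.1 expressed by viral transduction in U2OS cells; the rate constant is normalized against DMSO controls serving as positive and negative references.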
KDM4E inh: inhibitors of human JMJD2E histone demethylase | B2RXH2 | JMJD2E catalytic domain, FDH-coupled NADH fluorescence (FDH is formaldehyde dehydrogenase) | Potency, µM (top dose mostly 57.1 µM), inactives show at the highest dose activity change, negative = inhibition, hits mostly inhibitors | 1.6% of 230,000 active; active = well fitted inhibition curve with a large enough effect, not every such curve was filed as active; inconclusive = small, poorly fitted or top-dose-only effect, or another doubt; inactive = no such curve, though single readings can be large or run the other way;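 note: potency is the fitted concentration of half-maximal effect; 0% = wells with enzyme and -100% = buffer wells without enzyme; nearly all actives have a fitted effect of over 50% in size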
hERG WT inh: KCNH2 (human, wildtype) channel inhibition; activity change, % at 1.84 µM; Q12809; AID 720551; 0.37% of 340,000 active; U2OS, BacMam KCNH2, thallium flux FluxOr; hits give low values;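 active = maximum activity change below -70%; inconclusive = maximum activity change between -70% and -50%; inactive = maximum activity change above -50%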
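U2OS cells were transduced with wild-type KCNH2 virus (2.03 x 10^8 / mL) for 4 h at room temperature, then cultured overnight at 37 C. Thallium flux was read with FluxOr dye. Rate constants were normalized to DMSO controls.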
* = called active by the depositor; ? = inconclusive; nt = not tested or not shown. Cut-off read from the data, not from the text of the source, unless noted: active = activity change below about -65%; inconclusive = mostly about -30% to -63%; inactive = weaker than that. Unless noted, % is set by controls: 0 for no effect and ±100 for the full control effect.

SMILES	Six1-Eya2 blk	CtBP-E1A blk	KCNH2 3.1 block	KDM4E inh	hERG WT inh
Cc1ccc(S(=O)(=O)N(C)Cc2ccc(C(=O)N/N=C/c3ccc(OC(F)F)cc3)cc2)cc1	-4	-9	-109*	-5%	?
O=C1CC(c2ccccc2)CC(O)=C1C=Nc1ccccc1O (stereo unspecified)	1	nt	-9	-2%	-10
Cc1cc(C)nc(NS(=O)(=O)c2ccc(NS(=O)(=O)c3ccccc3)cc2)n1	1	3	12	5%	-4
Cc1ccc2cc(C)c(SCC(=O)Nc3ccc(S(=O)(=O)N4CCCC4)cc3)nc2c1	-8	-1	-100*	-13%	-12
COc1ccccc1NC(=O)CN1CCN(CC(=O)Nc2ccc(F)cc2F)CC1	14	-5	-86*	nt	-10
O=C(CCc1ccccc1)NCc1ccncc1	6	7	2	nt	-1
O=S(=O)(Nc1nc2ccccc2nc1Nc1ccc2c(c1)OCCO2)c1cccs1	-11	-23	-7	22µM*	11
COc1ccccc1OCC(O)Cn1c(=N)n(Cc2ccccc2)c2ccccc21 (stereo unspecified)	-7	-2	-89*	-7%	10
O=S(=O)(Nc1cccc(-c2cn3cccnc3n2)c1)c1ccc(-c2ccccc2)cc1	?	?	5	?	4
O=C(COC(=O)/C=C/c1ccc([N+](=O)[O-])cc1)NC(c1ccccc1)c1ccccc1	2	-12	-11	-1%	-133*
O=C(NCc1ccco1)c1cc2ccc(O)cc2oc1=O	-10	-3	-11	?	-1
O=C(NNC(=O)c1cccnc1SCc1cccc([N+](=O)[O-])c1)c1ccccn1	0	?	12	10µM*	14
CN(C)S(=O)(=O)c1ccc(N2CCCC2)c(C(=O)N2CCN(c3ccc([N+](=O)[O-])cc3)CC2)c1	11	nt	-116*	-2%	-83*
O=C(NN=Cc1c(O)ccc2ccccc12)C1CC1	?	-69*	5	nt	7
CCCCCc1cc(=O)oc2c(C(CCN3CCCC(C)C3)c3ccc4c(c3)OCO4)c(OC)cc(OC)c12 (stereo unspecified)	-8	-2	-41	10%	-33
CCN1CCN(c2ccc(S(=O)(=O)N3CCCCC3)cc2NC(=O)COc2ccc(Cl)cc2)CC1	-16	-3	?	nt	-21
COc1cccc2c1C(=O)c1c(O)c3c(c(O)c1C2=O)C[C@@](O)(C(=O)CO)C[C@@H]3O[C@@H]1C[C@H](N)[C@H](O)[C@H](C)O1	nt	nt	nt	22µM*	nt
CC(=O)Nc1ccc(Nc2nc(C)c([N+](=O)[O-])c(Nc3ccccc3)n2)cc1	?	-28	2	3%	-18
COc1ccc2ccccc2c1/C=N/N1C(=O)CSC1=S	-28	0	9	-19%	10
CCN1C(=O)[C@H]2[C@@H](c3ccc(-c4ccc5c(c4)OCO5)c(OC)c3)N[C@@](Cc3ccccc3)(C(=O)OC)[C@H]2C1=O	-19	-20	-111*	nt	6
CCN1C(=O)[C@@H]2[C@@H](c3ccc(-c4cccc(Cl)c4)c(OC)c3)N3CCCC[C@@]3(C(=O)OC)[C@@H]2C1=O	-9	-7	?	nt	9
CCOc1ccc2c(c1)C(N(CCN1CCOCC1)C(=S)Nc1ccccc1OC)CC(C)(C)O2 (stereo unspecified)	-16	nt	-1	-2%	11
Cc1c(NC(=O)c2ccc3c(c2)OCO3)cccc1-c1nc2ccccc2o1	2	2	-13	?	-2
CCOc1cccc2sc(N(CCCN(C)C)C(=O)c3ccc(S(=O)(=O)N(C)c4ccccc4)cc3)nc12	-1	nt	-85*	1%	-106*
NS(=O)(=O)c1ccc(N=Nc2ccc(O)c3ncccc23)cc1	-97*	nt	-9	nt	3
SMILES	Six1-Eya2 blk	CtBP-E1A blk	KCNH2 3.1 block	KDM4E inh	hERG WT inh
Nc1ccc(N=Nc2ccccc2)c(N)n1	-29	?	-10	?	-1
Cc1ccc(/C=N/NC(=O)CNC(=O)c2cccs2)cc1	1	2	5	nt	-15
CN(Cc1ccc(Cl)cc1)C(=O)c1ccc(S(=O)(=O)NCc2ccco2)cc1	-2	0	1	nt	6
O=C(N/N=C/c1ccccc1O)c1ccc2c(c1)OCO2	?	-78*	15	nt	10
COc1ccc(CCCNC(=O)C2CCC(=O)N(CC3CCCCC3)C2)cc1 (stereo unspecified)	-7	5	-168*	nt	-173*
CCN(CCN(C)C)C(=O)C1CCN(S(=O)(=O)c2c(C)noc2/C=C/c2ccccc2F)CC1	22	nt	-20	nt	34
O=C(COC(=O)c1ccc2c(c1)OCCO2)NCCC1=CCCCC1	-71*	-1	5	-4%	6
CCOc1ccc(NC(=O)NCc2ccccn2)cc1	0	7	-1	nt	-1
CCOC(=O)c1cn(CC(=O)Nc2ccc(C)cc2)nn1	-2	-10	-1	1%	0
COC(=O)C1=CN(c2ccc(OC)cc2)C=C(C(=O)OC)C1c1ccc([N+](=O)[O-])cc1	-3	-5	-73*	nt	4
Cc1ccc(C)c(SCC(=O)NC(=O)Nc2ccc3c(c2)OCCO3)c1	3	-2	5	2%	-79*
CCOC(=O)NC1(Nc2ccc(Cl)cn2)Oc2ccccc2O1	nt	nt	nt	25µM*	nt
S=C(NCCc1ccccc1)N/N=C/c1cccc(Cl)c1Cl	-6	8	-3	-1%	-1
Cc1ccc(C(=O)N/C(=C\c2ccc(-c3ccccc3[N+](=O)[O-])o2)C(=O)NCCCN(C)C)cc1	-8	-24	-28	nt	-9
COc1ccc(OC)c(NC2=NC3(CCCCC3)N=C(N)N2)c1	-84*	-73*	2	3%	8
O=C(COC(=O)CNC(=O)C1CCCCC1)Nc1ccc(Cl)cn1	5	-4	-1	4%	-6
Cc1csc(NC(=O)Cn2nc(C)c([N+](=O)[O-])c2C)n1	6	1	8	3%	-5
O=C(CN1CCN(CCC(=O)Nc2ccccc2F)CC1)Nc1ccc(F)cc1	1	5	?	1%	?
O=c1c2ccccc2nc2n1CCCCC2	11	11	0	-3%	1
